From PubChem BioAssay
A number with no mark means an inactive call.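 The calls were made as follows, unless noted: active = RAM network inhibition above 8.4% in each of two replicates, 3 SD over the compound average; inconclusive = above 8.4% inhibition in only one replicate; inactive = 8.4% inhibition or less in each replicate.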

Assay: inhibitors of the yeast RAM network, pilot screen, dse1pr::URA3 reporter, 5-FOA selection (AID 869;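 active = inhibition over a set limit, the all-compound mean plus 3 SD, in both replicate runs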;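 also: 0% = DMSO wells with no growth and 100% = 10 µM 1-NA-PP1 with full growth; RAM network block rescues cells from 5-FOA so hits raise OD615 growth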)
Details: S. cerevisiae dse1pr::URA3 5-FOA growth, OD615, 2 d; at 10 µM; active compounds read high; strain carries analog-sensitive mutant Cbk1 kinase

Compound	inhibition [%]
O=C(OCN1C(=O)c2ccccc2C1=O)C1CCCCC1	1.03
Cc1ccc2cccc(SCC(=O)N3CCOCC3)c2n1	2.27
c1ccn2c(SCc3ccc4c(c3)OCCO4)nnc2c1	0.305
c1ccc(C(Cc2nc(-c3ccccn3)no2)c2ccccc2)cc1	1.98
COC(=O)C(C)Sc1nnc2n(-c3cccc(C)c3)c(=O)c3c4c(sc3n12)CCCC4 (stereo not given)	0.06
Cc1ccc(-c2noc(CN3C(C)CCCC3C)n2)cc1 (stereo not given)	0.67
CCn1c(SCC(=O)Nc2ccc(Cl)cc2)nnc1C1CC1	0.85
COc1ccc(C2CC(c3ccco3)n3ncnc3N2)cc1 (stereo not given)	2.36
COc1ccc(NC(=O)c2cc(C3CC3)on2)c(OC)c1	-0.14
COc1cc(OC)c2c(c1)OC(c1ccc(OC)c(OC)c1)C(O)C2=O (stereo not given)	2.65
N#CCCN(Cc1cccnc1)C(=O)Nc1ccc(Cl)c(Cl)c1	0.065
O=C(c1cccc(F)c1)N1CCc2ccccc21	0.88
COc1ccc(NC(=O)C2CCCCN2S(=O)(=O)c2ccc(F)cc2)cc1 (stereo not given)	1.19
CCN(CC)C(=O)Cn1ncc2c1-c1ccccc1OC2	2.26
Cn1c(=O)oc2cc(S(=O)(=O)NC3CCN(Cc4ccccc4)CC3)ccc21	1.28
COCCOC(=O)c1[nH]c2c(c1C)C(=O)CC(c1ccco1)C2 (stereo not given)	2.79
COc1ccccc1NC(=O)N(C1CCCC1)C1CCN(C(C)=O)CC1	0.72
COc1cc(C(=O)Nc2cccc(-c3nncn3C)c2)cc(OC)c1OC	0.045
CCCCN(CC)CCNC(=O)c1cc2c(C)nc3ccccc3c2o1	0.07
Clc1ccc(SCCCCn2ccnc2)cc1	0.96
CCOC(=O)N1CCC(N2C(=O)c3ccccc3C2Nc2cc(Cl)c(OC)cc2OC)CC1 (stereo not given)	0.285
O=C(Cn1nc(Cc2cccnc2)c2ccccc2c1=O)NCC1CCCO1 (stereo not given)	1.01
CCn1cc(SCC(=O)NCC2CCCO2)c2ccccc21 (stereo not given)	1.44
Cc1noc(C)c1S(=O)(=O)N1CCN(Cc2ccc3c(c2)OCO3)CC1	0.725
CCOC(=O)c1ccc(N2Cc3cc(C)c(C)cc3C2)cc1O	0.285

Assay: RAM signaling pathway blockade in yeast – S. cerevisiae, Pdr1DBD-CYC8 efflux-inhibited sensitized strain, primary screen (AID 1298);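 also: 0% = DMSO untreated cells without growth and 100% = 10 µM 1-NA-PP1 full growth; higher means more yeast growth rescued from 5-FOA killing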
Details: S. cerevisiae cbk1-as DSE1-URA3 strain, 5-FOA growth OD615, 2 d; at 50 µM; active compounds read high

Compound	RAM network inhibition [%]
O=C(NCCN1CCCCCC1)c1ccc(CS(=O)(=O)c2ccc(Br)cc2)o1	4.63
Cc1ccc(S(=O)(=O)NCCOC(=O)Nc2sc(=S)n(C)c2C)cc1	1.73
COc1ccccc1CC(=O)Nc1ccc(OC)c(OC)c1	2.2
CCN(CC)C(=O)C1CCCc2c1[nH]c1ccc(Cl)cc21 (stereo not given)	1.57
CCOC(=O)N1CCC(NC(=O)C2CCCN(C(=O)c3cc4sccc4n3C)C2)CC1 (stereo not given)	0.11
CCOC(=O)c1[nH]c(C)c(C(=O)Nc2ccc(Cl)cc2)c1C	3.1
O=C(NC(=O)c1cccc(F)c1)OC[C@@H]1CCCN2CCCC[C@H]12	9.99
COc1ccccc1-n1c(=O)[nH]c2c(C(N)=O)nc(-c3cccnc3)nc21	4.37
CC1(C)CC(=O)c2cnc(NC(=O)Cc3ccc(Cl)cc3)nc2C1	5.3
CC(C)(NC(=O)N1CCCC1)c1cccc(C(C)(C)NC(=O)N2CCCC2)c1	0.88
COc1ccc(NC(=O)C2CCCN(S(=O)(=O)c3cccc4cccnc34)C2)cc1OC (stereo not given)	2.55
CCOc1ccc(CCN2C(=O)C3C4C=CC(C4)C3C2=O)cc1OCC (stereo not given)	1.5
COc1ccc(S(=O)(=O)N2CCN(c3ccc(C)cc3C)CC2)cc1OC	1.74
O=C(C1CCN(c2nnc(-n3cccc3)s2)CC1)N1CCc2ccccc2C1	6.43
CCOc1cc(C2C3=C(CCCC3=O)N(C)C3=C2C(=O)CCC3)cc(Cl)c1O	4.21
O=C(OCN1C(=O)c2ccccc2C1=O)C1CCCCC1	0.77
Cc1ccc2cccc(SCC(=O)N3CCOCC3)c2n1	1.88
c1ccn2c(SCc3ccc4c(c3)OCCO4)nnc2c1	5.34
c1ccc(C(Cc2nc(-c3ccccn3)no2)c2ccccc2)cc1	6.08
COC(=O)C(C)Sc1nnc2n(-c3cccc(C)c3)c(=O)c3c4c(sc3n12)CCCC4 (stereo not given)	1.84

Compound	RAM network inhibition [%]
Cc1ccc(-c2noc(CN3C(C)CCCC3C)n2)cc1 (stereo not given)	4.84
CCn1c(SCC(=O)Nc2ccc(Cl)cc2)nnc1C1CC1	3.74
COc1ccc(C2CC(c3ccco3)n3ncnc3N2)cc1 (stereo not given)	0.32
COc1ccc(NC(=O)c2cc(C3CC3)on2)c(OC)c1	4.64
COc1cc(OC)c2c(c1)OC(c1ccc(OC)c(OC)c1)C(O)C2=O (stereo not given)	2.25
N#CCCN(Cc1cccnc1)C(=O)Nc1ccc(Cl)c(Cl)c1	4.53
O=C(c1cccc(F)c1)N1CCc2ccccc21	2.7
COc1ccc(NC(=O)C2CCCCN2S(=O)(=O)c2ccc(F)cc2)cc1 (stereo not given)	5.45
CCN(CC)C(=O)Cn1ncc2c1-c1ccccc1OC2	-2.31
Cn1c(=O)oc2cc(S(=O)(=O)NC3CCN(Cc4ccccc4)CC3)ccc21	3.24
COCCOC(=O)c1[nH]c2c(c1C)C(=O)CC(c1ccco1)C2 (stereo not given)	2.52
COc1ccccc1NC(=O)N(C1CCCC1)C1CCN(C(C)=O)CC1	5
COc1cc(C(=O)Nc2cccc(-c3nncn3C)c2)cc(OC)c1OC	1.54
CCCCN(CC)CCNC(=O)c1cc2c(C)nc3ccccc3c2o1	2.07
Clc1ccc(SCCCCn2ccnc2)cc1	-0.38
CCOC(=O)N1CCC(N2C(=O)c3ccccc3C2Nc2cc(Cl)c(OC)cc2OC)CC1 (stereo not given)	3.54
O=C(Cn1nc(Cc2cccnc2)c2ccccc2c1=O)NCC1CCCO1 (stereo not given)	5.65
CCn1cc(SCC(=O)NCC2CCCO2)c2ccccc21 (stereo not given)	4.96
Cc1noc(C)c1S(=O)(=O)N1CCN(Cc2ccc3c(c2)OCO3)CC1	8.84
CCOC(=O)c1ccc(N2Cc3cc(C)c(C)cc3C2)cc1O	1.88
